The source made the active and inactive calls. How the calls were made is not given here.

A short description of the test: V-ATPase proton transport modulators in yeast, dose response, S. cerevisiae, pHLuorin, powder set 4 (AID 652071). The following applies: S. cerevisiae pHLuorin cytosolic pH fluorescence; series mostly up to 100 µM.
With `CN(C)Cc1ccc(C(=O)Nc2ccccc2N2CCN(C)CC2)o1`, the call was inactive.
Regarding `CC(=O)N1CCN(c2ccccc2NC(=O)c2cc(C(F)(F)F)ccn2)CC1`, the result was inactive.
On to `N#CCc1cccc(C(=O)Nc2ccccc2N2CCCCC2)c1`, for which the compound was called inactive.
Turning to `CC(=O)N1CCN(c2ccccc2NC(=O)c2occc2-c2ccccc2)CC1`, the compound was classed as inactive.
For the compound `CC(=O)N1CCN(c2ccccc2NC(=O)c2cccc(C)n2)CC1`, the result was inactive.
For `O=C(Nc1ccccc1N1CCCCC1)c1cncc(Cl)n1`, the call was inactive.
Turning to `CC(=O)N1CCN(c2ccccc2NC(=O)c2cccc(C(N)=O)c2)CC1`, the compound was called inactive.
With `CN1CCN(c2ccccc2NC(=O)c2ccc(Cl)o2)CC1`, the compound was classed as inactive.
Take `CC(=O)N1CCN(c2ccccc2NC(=O)c2cncc(N)n2)CC1`: the call was inactive.
As for `CN1CCN(c2ccccc2NC(=O)c2ccc(S(C)(=O)=O)o2)CC1`, the compound was classed as inactive.
On to `CN1CCN(c2ccccc2NC(=O)c2cncc(N)n2)CC1`, for which the result was inactive.
The entry for `CC(=O)N1CCN(c2ccccc2NC(=O)c2cc(C)ccn2)CC1` is “inactive”.
The entry for `CS(=O)(=O)c1cccc(C(=O)Nc2ccccc2N2CCCCC2)c1` is “inactive”; for `CC(=O)N1CCN(c2ccccc2NC(=O)c2cc(Cl)ccn2)CC1` it is “inactive”; for `O=C(Nc1ccccc1N1CCCCC1)c1cccc(Cl)n1` it is “inactive”.
For the compound `O=C(Nc1ccccc1N1CCOCC1)c1occc1-c1ccccc1`, the compound was classed as inactive.
As for `CC(=O)N1CCN(c2ccccc2NC(=O)c2cccc(S(C)(=O)=O)c2)CC1`, the entry is “inactive”; as for `CN1CCN(c2ccccc2NC(=O)c2ccc(C(F)(F)F)o2)CC1`, “inactive”.
On to `O=C(Nc1ccccc1N1CCCCC1)c1ccc(Br)o1`, for which the compound was called inactive.
Turning to `Cc1cccc(C(=O)Nc2ccccc2N2CCN(C)CC2)n1`, the outcome was inactive.
The entry for `CN1CCN(c2ccccc2NC(=O)c2occc2-c2ccccc2)CC1` is “inactive”; for `CC(=O)N1CCN(c2ccccc2NC(=O)c2ccc(C(N)=O)o2)CC1` it is “inactive”; for `CN1CCN(c2ccccc2NC(=O)c2cccc(C(=O)N(C)C)c2)CC1` it is “inactive”.
With `CC(=O)N1CCN(c2ccccc2NC(=O)c2ccc(C)o2)CC1`, the outcome was inactive.
As for `CN1CCN(c2ccccc2NC(=O)c2cc(Cl)ccn2)CC1`, the entry is “inactive”; as for `Cc1cncc(C(=O)Nc2ccccc2N2CCN(C)CC2)n1`, “inactive”; as for `CC(=O)N1CCN(c2ccccc2NC(=O)c2ccc(S(C)(=O)=O)o2)CC1`, “inactive”.
For `CC(=O)N1CCN(c2ccccc2NC(=O)c2cccc(C(F)(F)F)c2)CC1`, the outcome was inactive.
As for `CS(=O)(=O)Cc1cccc(C(=O)Nc2ccccc2N2CCCCC2)c1`, the entry is “inactive”; as for `CC(=O)N1CCN(c2ccccc2NC(=O)c2cccc(CC#N)c2)CC1`, “inactive”; as for `CN1CCN(c2ccccc2NC(=O)c2ccc(C(N)=O)o2)CC1`, “inactive”.
As for `CN1CCN(c2ccccc2NC(=O)c2cccc(C(F)(F)F)c2)CC1`, the entry is “inactive”; as for `O=C(Nc1ccccc1N1CCCCC1)c1ccc(C(F)(F)F)o1`, “inactive”; as for `O=C(Nc1ccccc1N1CCCCC1)c1occc1-c1ccccc1`, “inactive”.

These data come from PubChem BioAssay AID652071 (NMMLSC, 2013).
